{"source": "PubChem BioAssay", "note": "Unmarked numbers belong to inactive results. The source made the active and inactive calls.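 How the source made its calls: active means normalized viability below 100% at a tested concentration; inactive means the rest.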", "data": [{"assay": "ovarian cancer cell viability with rucaparib, profiling panel, oncology-focused library, rucaparib conditional (AID 1508598)", "conditions": "patient-derived ovarian cancer cells, CellTiter-Glo viability, 144 h; at 0.00122 µM; OCI-P5x cells; without rucaparib; active compounds read low", "values": [{"smiles": "CO[C@H]1C[C@@H]2CC[C@@H](C)[C@@](O)(O2)C(=O)C(=O)N2CCCC[C@H]2C(=O)O[C@H]([C@H](C)C[C@@H]2CC[C@@H](O)[C@H](OC)C2)CC(=O)[C@H](C)/C=C(\\C)[C@@H](O)[C@H](OC)C(=O)[C@H](C)C[C@H](C)/C=C/C=C/C=C/1C", "viability": "64.8% (active)"}, {"smiles": "CC(=O)OCC(=O)[C@]1(O)[C@H](C)C[C@H]2[C@@H]3CCC4=CC(=O)C=C[C@]4(C)[C@]3(F)[C@H](O)C[C@@]21C", "viability": "106%"}, {"smiles": "CC[C@]1(O)C[C@@H]2CN(CCc3c([nH]c4ccccc34)[C@@](C(=O)OC)(c3cc4c(cc3OC)N(C=O)[C@H]3[C@@](O)(C(=O)OC)[C@H](OC(C)=O)[C@]5(CC)C=CCN6CC[C@@]43[C@@H]65)C2)C1", "viability": "31.5% (active)"}, {"smiles": "C[C@@]12CC[C@H]3c4ccc(O)cc4C[C@@H](CCCCCCCCCS(=O)CCCC(F)(F)C(F)(F)F)[C@H]3[C@@H]1CC[C@@H]2O", "note": "(stereo partly drawn)", "viability": "112%"}, {"smiles": "CC(=O)O[C@@]1(C(C)=O)CC[C@H]2[C@@H]3C[C@H](C)C4=CC(=O)CC[C@]4(C)[C@@H]3CC[C@@]21C", "viability": "103%"}, {"smiles": "CC(=O)O[C@]12CO[C@@H]1C[C@H](O)[C@]1(C)C(=O)[C@H](O)C3=C(C)[C@H](OC(=O)[C@H](O)[C@@H](NC(=O)OC(C)(C)C)c4ccccc4)C[C@](O)([C@H](OC(=O)c4ccccc4)C21)C3(C)C", "note": "(stereo partly drawn)", "viability": "33.3% (active)"}, {"smiles": "CCC1=CC2CN(C1)Cc1c([nH]c3ccccc13)[C@@](C(=O)OC)(c1cc3c(cc1OC)N(C)[C@H]1[C@@](O)(C(=O)OC)[C@H](OC(C)=O)[C@]4(CC)C=CCN5CC[C@@]31[C@H]54)C2", "note": "(stereo partly drawn)", "viability": "1.02% (active)"}, {"smiles": "CC(=O)O[C@H]1C(=O)[C@@]2(C)C([C@H](OC(=O)c3ccccc3)[C@]3(O)C[C@H](OC(=O)[C@H](O)[C@@H](NC(=O)c4ccccc4)c4ccccc4)C(C)=C1C3(C)C)[C@]1(OC(C)=O)CO[C@@H]1C[C@H]2O", "note": "(stereo partly drawn)", "viability": "123%"}]}]}
